Data on 39 molecules can be found in PubChem BioAssay (NCI).

About 83,000 compounds went through this panel and 20% of them were active in at least one assay; those are over-represented in the sample as a whole.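 48-hour exposure, single concentration, 96-well plates; percent growth endpoint where 0 means no net growth. Active: below 10.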 Activity calls are given as the source filed them.

In the experiment the test system is SK-OV-3 ovarian. Nature of the experiment: NCI-60 one-dose screen, 48 h (100 = growth as untreated, 0 = no growth, -100 = all killed). Particulars: 10 µM unless noted.
Turning to `CCn1cc(C(=O)O)c(=O)c2cc(F)c(N3CCN(CC(=O)Nc4ccccc4)C(C)C3)c(F)c21` (centres undefined), the growth is 90.7% (inactive).

For the molecule `c1cc(OCCN2CCCCC2)ccc1CNc1ccc2nc(CCC3CCCCC3)[nH]c2c1`, the growth was 86.1% (inactive).

On to `COC1C(O)CC(OC2CC(OC3CC(O[C@@H]4C(=O)c5c(cc6cc(OC7CC(OC8CC(O)C(O)C(C)O8)C(O)C(C)O7)c(C)c(O)c6c5O)CC4[C@H](OC)C(=O)C(C)=O)OC(C)C3O)OC(C)C2O)OC1C` (some centres undefined), for which the growth was 17.4% (inactive).

Take `Cc1ccc(OCCOCCOCCOc2ccc(C)n(O)c2=S)c(=S)n1O`: the growth was 64.9% (inactive).

`Cn1cc(-c2csc(-c3cn(CCCN4CCOCC4)c4ccc(F)cc34)n2)c2cccnc21`: the growth is 80% (inactive).

Turning to `O=C1c2cccnc2C(=O)c2c1c(C(=O)OCCc1ccccn1)c1ccccn21`, the growth was -66.5% (active).

Take `C#CCOc1cccc(Nc2ncnc3c2ncn3C2CCN(C(=O)CCl)C2)c1` (centres undefined): the growth was 48.4% (inactive).

As to `O=C(Cn1nc(-c2cccc3ccccc23)ccc1=O)NCc1cccc(Cl)c1`, the growth is 61.5% [50 µM] (inactive).

On to `CC1(C)CC[C@]23CC[C@]4(C)[C@H](CC[C@@H]5[C@@]6(C)C/C(=C/O)C(=O)C(C)(C)[C@@H]6CC[C@]54C)[C@H]2[C@H]1OC3`, for which the growth was 110% (inactive).

For `Clc1ccc(-c2cc(-c3ccccc3)nc(N3CCN(CCCNc4ccnc5cc(Cl)ccc45)CC3)n2)cc1`, the growth is 106% (inactive).

For the molecule `Nc1nc(C(=O)N/N=C/c2ccc(F)cc2)nn1-c1ccc(S(N)(=O)=O)cc1`, the growth was 105% (inactive).

Regarding `CN(C)c1ccc(CNCCO)cc1`, the growth was 71.4% (inactive).

Consider `Nc1c(Br)cc2c(c1Br)Cc1cc([N+](=O)[O-])ccc1-2`, for which the growth was 92.2% (inactive).

As to `COC(=O)Cn1c2c(c3c(OC)cccc31)C(=O)c1ccccc1-2`, the growth is 96.9% (inactive).

In the case of `O=C(/C=C/c1ccccc1)c1ccc(-n2cc(CN3CCN(c4cc5c(cc4F)c(=O)c(C(=O)O)cn5C4CC4)CC3)nn2)cc1`, the growth is 80% (inactive).

For the molecule `Cc1cc2oc(/C=C/c3ccccc3)cc(=O)c2c(C)c1Cl`, the growth was 96.3% (inactive).

Take `Cc1nc(N/N=C/c2cn(-c3ccccc3)nc2-c2cc3ccccc3oc2=O)sc1N=Nc1ccccc1`: the growth was 109% (inactive).

Turning to `Oc1c(CN2CCC(N3CCOCC3)CC2)cc(Cc2cc(CN3CCC(N4CCOCC4)CC3)c(O)c3ncccc23)c2cccnc12`, the growth is 0.924% (active).

For the molecule `N#Cc1nn(-c2cc(=O)[nH]c3ccc(Br)cc23)c(N)c1C#N`, the growth is 69.1% (inactive).

For the molecule `CCCCO[C@@H]1C=C2[C@H]3CC(C)(C)C(=O)C[C@]3(C(=O)O[C@@H]3O[C@H](CO[C@@H]4O[C@H](CO)[C@@H](OC5OC(C)C(O)C(O)C5O)[C@H](O)[C@H]4O)[C@@H](O)[C@H](O)[C@H]3O)CC[C@@]2(C)[C@]2(C)CC[C@H]3C(C)(C)C(=O)CC[C@]3(C)[C@@H]12` (some centres undefined), the growth was 91.8% (inactive).

For `CC(=O)c1c(Nc2cccc(F)c2)[nH]c2c(Cl)cc(Cl)c(Cl)c2c1=O`, the growth is 1.25% (active).

With `O=c1cc(CP(=O)(O)O)c2cc(O)c(-c3ccccc3)cc2o1`, the growth was 102% (inactive).

With `CC(=O)c1sc(-c2ccc(F)cc2)cc1O`, the growth was 102% (inactive).

On to `CC(=O)c1ccc(-n2cc(CN3CCN(c4cc5c(cc4F)c(=O)c(C(=O)O)cn5C4CC4)CC3)nn2)cc1`, for which the growth is 84.9% (inactive).

As to `COc1ccc(CN2C(=O)OC(C)(COC(C)=O)C2=O)cc1` (centres undefined), the growth is 97.3% (inactive).

In the case of `O=C1CCCC1[n+]1ccccc1` (centres undefined), the growth is 80.1% (inactive).

For the molecule `CN(C)CCC(=O)C1CC1`, the growth is 110% (inactive).

For the molecule `Nc1ccc(-c2ccncc2)cc1NC(=O)N1CCCC1`, the growth was 92.2% (inactive).

For the molecule `O=c1oc2c(cnc3ccccc32)cc1-c1cccc(Cl)c1`, the growth is 105% (inactive).

In the case of `C/C(=C(\c1ccc(OCCN2CCCCCC2)cc1)c1ccc(OC(=O)c2ccccc2)cc1)c1ccc(Cl)cc1`, the growth was 77.1% (inactive).

For the molecule `Nc1cccc(-c2ccc(COc3ccc(CC4SC(=O)NC4=O)cc3)cc2)c1` (centres undefined), the growth was 62.1% (inactive).

As to `C=C(C)[C@@H]1CC[C@]2(COC3CCCCO3)CC[C@]3(C)[C@H](CC[C@@H]4[C@@]5(C)C=C(C=O)C(=O)C(C)(C)[C@@H]5CC[C@]43C)[C@@H]12` (some centres undefined), the growth was -40% (active).

Consider `O=C1CCCCN1c1ccc(C2=NCCCN2)cc1`, for which the growth was 119% (inactive).

Turning to `Cc1cc(=O)oc2cc(Oc3nc(Br)cn4c(Br)cnc34)ccc12`, the growth was 85.5% (inactive).

Turning to `C=CN(C(=O)N1CCN(c2cc3c(cc2F)c(=O)c(C(=O)O)cn3C2CC2)CC1)c1nc(-c2ccc(Cl)cc2)cs1`, the growth was 74.7% (inactive).

Turning to `Cc1ccccc1N1CCN(C(=S)c2ccccc2)CC1`, the growth was 98.1% (inactive).

Regarding `COc1ccc(Cl)cc1Nc1nc(C(F)(F)F)ccc1C(=O)N/N=C/c1ccc([N+](=O)[O-])cc1`, the growth was 14.5% (inactive).

Turning to `O=C(Nc1nc(Cl)nc(Nc2ccc(N3CCOCC3=O)cc2)n1)c1ccc(Cl)s1`, the growth was 99% (inactive).

In the case of `COCCOC(C)C(/C=N/NC(N)=S)=N/NC(N)=S` (centres undefined), the growth was 93.3% (inactive).
